Measured values from the supplement of paper PMC6555819.

Legend:
Assay in all cases: PBM binding z-score (relative to random genomic background probes); higher = stronger binding; sequences stand for … in GC…GCGATTGACAGCGTAGAATGAAGG
[1] = test system: RARb homodimer (NR concentration 270 nM)
In short: (§1)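 Scanned fluorescence from custom Agilent 4×180K protein-binding microarrays was regression-normalized. Binding z-scores use random background probes as reference. Ligand-free nuclear receptor dimers were incubated on the arrays for 1 h and detected with antibodies against each partner (one per run).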

[2] = test system: RARg:RXRa (NR concentration 270 nM, RXRa partner concentration 90 nM)
In short: as §1

[3] = test system: RARg homodimer (NR concentration 270 nM)
In short: as §1

[4] = test system: RXRa DBDmut IVT, anti-RXR (DBD mutation: RXRa K156A/R161A, NR concentration 90 nM)
In short: as §1

[5] = test system: RXRa homodimer (NR concentration 180 nM)
In short: as §1

[6] = test system: THRa:RXRa (NR concentration 90 nM, RXRa partner concentration 90 nM)
In short: as §1

[7] = test system: THRa homodimer (NR concentration 90 nM)
In short: as §1

[8] = test system: VDR homodimer (NR concentration 270 nM)
In short: as §1

Row | Sequence | PBM binding z-score [1] | PBM binding z-score [2] | PBM binding z-score [3] | PBM binding z-score [4] | PBM binding z-score [5] | PBM binding z-score [6] | PBM binding z-score [7] | PBM binding z-score [8]
1 | CCTGCTAGGTCAATGGTCAGCGAAAGCAGCTCGC | 2.63 | 3.65 | 4.18 | 1.73 | 2.11 | 2.32 | 0.558 | -0.0463
2 | TAGCCTAGGTCATTCAGGGGCCAGGATAGAAAGC | 3.18 | 6.27 | 4.6 | 1.8 | 2.86 | 3.57 | 0.667 | 1.6
3 | CCAGACACGTGAAAGGTAACTCAGTCTGGTACGC | -0.128 | -0.098 | 0.0725 | 0.166 | 0.263 | 0.166 | -0.268 | -0.17
4 | ACAGACAGGTGAGTGAAGGTAATTCAGCTGGACG | -0.0285 | 0.335 | 0.578 | -0.442 | 0.191 | 1.25 | -0.521 | -0.158
5 | GCATATAAGTAATACAAGGTGAAAGTCCGATTGT | 0.816 | 0.308 | 0.389 | 0.717 | 0.568 | 2.96 | 0.985 | -0.188
6 | ATCTCTAGGCAAAAGTTCAGTGAATCCCGAGGAT | 2.4 | 1.66 | 1.69 | 0.479 | 1.02 | 0.622 | -0.181 | 0.923
7 | CAAACTACGTCACCGGAAGGTCAAAGTCCGCATG | 4.23 | 4.01 | 2.91 | 0.765 | 3.55 | 2.88 | 1.47 | 2.03
8 | CACGAAAGGTCGTGCTCAGGTGAGTATACCAAAC | 2.88 | 5.37 | 4.66 | 2.24 | 5.36 | 3.96 | 1.18 | 1.46
9 | TCATATAGGTAAAAGGAGAAAGTCGGTGTGGTAA | -0.155 | 0.181 | 0.123 | 1.49 | 0.649 | -0.0526 | -0.722 | 0.471
10 | TCTAGCAGGTCAGAGGGTCACTCAAGAGGTACGG | 4.51 | 5.64 | 5.13 | 0.85 | 5.09 | 3.03 | 0.408 | 1.72
11 | AGAATGAGGTTAAGAACAGGGAAACAGAATACAT | 1.14 | 1.96 | 1.4 | 0.678 | 2.42 | 2.25 | 0.727 | 0.533
12 | ATCGACAGGTCGAAGGTGAGTATACCCACCCGAA | 0.661 | 1.8 | 1.51 | -0.283 | 2.37 | 0.716 | -0.432 | -0.198
13 | ACTTACGGGTCCACGAGGTTATAGCACGCGTATA | 1.33 | 1.43 | 0.919 | 3.07 | 1.61 | 2.26 | 1.65 | 3.37
14 | TGAATGAGGTTAAAGCTCAGGGAACGTGGCGTCG | 0.437 | 1.9 | 0.981 | 1.06 | 2.71 | 2.16 | 0.216 | 0.0356
15 | CCGACTGGGGGAAGGTTACCATAACGCACAGCCA | 0.998 | 1.06 | 1.02 | -0.37 | 1.02 | 1.1 | 0.107 | 0.178
16 | GCGACTGGGGCAAAACAGGTTACCATAAGGTTGG | 1.31 | 0.535 | 0.627 | -0.186 | 0.658 | 2.3 | 0.0603 | -0.526
17 | TCTGCTAGGTCAACGATGGGCAGCTAATCTGCTA | 2.74 | 3.94 | 5.25 | 0.549 | 2.44 | 2.63 | 0.424 | -0.398
18 | TCTTGTAGATCAAAGGTTAAGAACGCCGAAGCCT | 1.51 | 1.82 | 0.951 | 0.794 | 3.38 | 1.53 | -0.428 | 0.13
19 | CGAACTAGGTCATCAAGGACAGTGAATACATTGA | 3.18 | 3.95 | 4.85 | 1.92 | 2.67 | 3.87 | 2.11 | 1.83
20 | ACCTCTAGGTAAGACTCAGTTCAGTGAAGAACGC | 0.0203 | -0.0549 | -0.0332 | 0.371 | -0.0186 | 0.243 | 0.088 | 0.678
21 | CCCACTGGGCCACGAAAGGTCATTGATTCAGTGA | 4.6 | 4.7 | 4.33 | -0.145 | 4.87 | 4.11 | 1.09 | 2.4
22 | ATTCGGAGGACAAAGGTCAGAGCTACGCCAGTGA | 4.59 | 5.89 | 5.52 | 0.937 | 5.03 | 3.41 | 0.717 | 1.32
23 | TATACAGGGTCACAGGCCAGAGTACGAATGTCGA | 3.83 | 5.96 | 5.41 | 2.61 | 6.79 | 3.92 | 1.94 | 2.51
24 | CCTCGGAGGAGAACAGGAGGTCAGAGCTGCCAGA | 2.87 | 2.04 | 1.63 | -0.274 | 1.76 | 2.21 | 0.793 | 0.851
25 | TAGCCTAGGTCATTCAGGGGCCAGTAGAGAAAGC | 3.21 | 6.31 | 4.35 | 1.84 | 2.97 | 3.63 | 0.688 | 1.53
26 | ATCTCTAGGTAACCAAGTTCAGTAAATGCCGAAC | 1.71 | 0.886 | 0.809 | 1.13 | 0.802 | 1.67 | 1.07 | 2.48
27 | ACAGACAAGTGAGTGAAGGTAACTCAGCTGGACG | -0.464 | -0.0696 | 0.0663 | -0.283 | -0.0064 | -0.0405 | -0.435 | -0.445
28 | ACAGACAGGTGATGAAGCTAACTCAGGCTATCAT | -0.226 | 0.175 | 0.281 | -0.327 | 0.256 | 0.425 | -0.032 | -0.132
29 | TCACACAGGTGAAGGTAACTCAGGTACGCAGTCG | 0.561 | 0.746 | 0.701 | 0.879 | 1.18 | 1.4 | 0.16 | 0.257
